These results are taken from PubChem BioAssay AID1851 (National Center for Advancing Translational Sciences (NCATS), 2009).

Usually AC50 stands for the concentration at which the activity in the assay is half-maximal.

Screen size: about 16,000 compounds; about 5,700 (36%) were called active. About 24% were inconclusive and are not listed. The list shows a part of the results. Unmarked numbers belong to inactive results. Calls come from the whole dose curve; as a rule, active = well fitted curve in the direction sought with a large enough effect; inconclusive = small, poorly fitted or top-dose-only effect, or effect the other way; inactive = no such curve, though single readings can be large or run the other way.
% is set by controls: 0 for no effect and ±100 for the full control effect.

For the assay, the target named is Cytochrome P450 1A2 (Homo sapiens) (UniProt P05177). In words: Cytochrome panel assay with activity outcomes. As to conditions: recombinant CYP, pro-luciferin dealkylation, luminescence, p450-cyp1a2; series mostly up to 57.1 µM; activity, negative = inhibition: at the top concentration.
Cytochrome P450 1A2 (Homo sapiens), sequence (P05177 whole entry, looked up): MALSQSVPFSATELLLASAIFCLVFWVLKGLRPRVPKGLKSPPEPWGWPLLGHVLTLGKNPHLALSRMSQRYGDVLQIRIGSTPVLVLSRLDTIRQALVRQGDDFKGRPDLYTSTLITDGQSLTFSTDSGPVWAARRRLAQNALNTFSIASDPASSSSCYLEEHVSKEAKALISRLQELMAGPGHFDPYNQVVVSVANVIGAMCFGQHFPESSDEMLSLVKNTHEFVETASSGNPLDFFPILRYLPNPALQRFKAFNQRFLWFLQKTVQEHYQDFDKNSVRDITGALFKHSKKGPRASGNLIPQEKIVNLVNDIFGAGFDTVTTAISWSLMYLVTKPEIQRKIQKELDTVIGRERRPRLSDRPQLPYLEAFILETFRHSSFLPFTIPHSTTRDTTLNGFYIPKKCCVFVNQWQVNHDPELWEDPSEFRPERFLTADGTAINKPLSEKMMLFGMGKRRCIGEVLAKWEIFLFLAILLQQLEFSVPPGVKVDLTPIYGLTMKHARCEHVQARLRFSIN
For the compound `O=C(c1cnccn1)N1CCC2(CC1)CN(c1ccccn1)C2`, the “activity, negative = inhibition” value is -12.9%.
Take `c1ccc2c(c1)ncn2-c1ncnc2sc3c(c12)CCCC3`: the AC50 was 5620 nM (active).
Same read-out and setting: the result for `Cc1cnc(CNc2nc(-c3ccccc3Cl)nc3ccccc23)cn1` reads 6310 nM (active); that for `O=C(c1n[nH]c(=O)c2ccccc12)N1CCN(C2c3ccccc3-c3ccccc32)CC1`, 15800 nM (active).
In the case of `O=[N+]([O-])c1ccc(N2CCC(=NOCc3ccc(Cl)cc3)CC2)cc1`, the “activity, negative = inhibition” value is -21.2%.
Take `COC(=O)\C(C(C)=O)=C(/C=C/C=C/C=C/N(C)C)N(C)C`: the “activity, negative = inhibition” value was -20.9%.
On the same count and under the same terms, the result for `O=C1CC(N2CCN(C(c3ccccc3)c3ccccc3)CC2)C(=O)N1Cc1ccc(N2CCCC2=O)cc1` (centres undefined) reads 0.781%.
On to `CS(=O)(=O)Nc1cccc(-c2nc(NCc3ccccc3)c3ccccc3n2)c1`, for which the AC50 is 2510 nM (active).
As for `N[C@@H](C(=O)O)c1ccc(C(=O)O)c(O)c1`, the “activity, negative = inhibition” value was -18.4%.
With `CS(=O)(=O)Nc1cccc(-c2ccc3ncnc(NCCN4CCOCC4)c3c2)c1`, the AC50 was 25100 nM (active).
Same read-out and setting: the result for `CCC(CC)C(=O)Nc1ccc(C)c(O)c1` reads 12600 nM (active).
With `COc1ccccc1CN1CCC2(CC1)CCN(S(=O)(=O)c1ccccc1)CC2`, the “activity, negative = inhibition” value is -1.13%.
For the compound `COCCNc1ncnc2ccc(-c3ccccc3C(F)(F)F)cc12`, the AC50 is 1580 nM (active).
The same measure, in the same setting: the result for `CC(=O)Nc1ccc(OCC(O)Cn2c3ccccc3c3ccccc32)c(C)c1` (centres undefined) reads 2820 nM (active).
Consider `COc1ccc(NC(=O)N2CCCC3(CCN(S(=O)(=O)c4ccccc4)CC3)C2)cc1`, for which the “activity, negative = inhibition” value is -19.8%.
On the same count and under the same terms, the result for `O=C(CN1CCN(S(=O)(=O)c2ccccc2)CC1)NC(=O)NCc1ccccc1` reads -22.6%; that for `NS(=O)(=O)c1cc2c(cc1Cl)=NC(CCC(=O)O)=NS=2(=O)O`, 4.98% [at 11.4 µM].
On to `CCCN(CCC)C(=S)NC(=O)c1ccc(Cl)cc1Cl`, for which the AC50 was 447 nM (active).
The same measure, in the same setting: the result for `CS(=O)(=O)Nc1cccc(-c2ccc3ncnc(NC4CC4)c3c2)c1` reads 631 nM (active); that for `CCOC(=O)c1cnc(-c2ccccc2)nc1Oc1cccc(Cl)c1`, 2510 nM (active).
`O=C(Nc1ccc(C(=O)Nc2ccc(C(=O)Nc3ccc(S(=O)(=O)O)c4cc(S(=O)(=O)O)cc(S(=O)(=O)O)c34)cc2)cc1)Nc1ccc(C(=O)Nc2ccc(C(=O)Nc3ccc(S(=O)(=O)O)c4cc(S(=O)(=O)O)cc(S(=O)(=O)O)c34)cc2)cc1`: the AC50 is 31600 nM (active).
Regarding `Cc1cc(C)nc(NC(=O)/C=C/c2ccc(Cl)cc2Cl)c1`, the AC50 is 3160 nM (active).
For `O=C(O)CC[C@@]1(c2ccccc2)NC(=O)NC1=O`, the activity, negative = inhibition was -11.4% [at 11.4 µM].
In the case of `COc1ccc(NC(=O)N2CCCC3(CCN(C(=O)c4ccco4)CC3)C2)cc1`, the “activity, negative = inhibition” value was -10.2%.
Turning to `O=C1CC(c2ccc3c(c2)OCO3)CN1` (centres undefined), the AC50 was 12600 nM (active).
Consider `COc1ccc2cc(CCNC(=O)C3CC3)c(=O)[nH]c2c1`, for which the AC50 was 12600 nM (active).
Still for that read-out and setting: the result for `Cc1c(/N=C/c2ccco2)n(Cc2ccccc2)c2ccccc12` reads 1120 nM (active).
Regarding `CC(C)=CCC/C(C)=C/CO/N=C1/C[C@@H](O)[C@@H](O)[C@@H]2[C@@H]3C(=O)N(C(C)(C)C)C(=O)[C@H]3CC[C@H]12`, the activity, negative = inhibition is -9.03% [at 11.4 µM].
As for `Cc1cccc(NC(=O)CSc2nc(-c3ccccc3)c(C#N)c(=O)[nH]2)c1C`, the “activity, negative = inhibition” value was -3.73%.
For `C=CCn1c(SCc2ccc(C(=O)Nc3ccccc3)cc2)nnc1-c1ccccc1`, the AC50 is 14100 nM (active).
With `Clc1cccc(N/N=C/c2ccc(N3CCOCC3)cc2)c1`, the AC50 was 2510 nM (active).
In the case of `CO[C@@H]1/C=C\CC(=O)N[C@@H](C)C(=O)OC[C@@H](OC)[C@H](C)/C=C\CC(=O)OC[C@H]1C`, the “activity, negative = inhibition” value is -4.89% [at 11.4 µM].
For `C=CCSc1ncccc1C(=O)NCc1ccc(C)cc1`, the AC50 is 794 nM (active).
For the compound `O=C(Cn1cccc1)NC1CCCCCC1`, the “activity, negative = inhibition” value was -20.3%.
The same measure, in the same setting: the result for `O=C(NCc1ccccc1)c1onc(CSc2ccc(F)cc2)c1C(=O)NCCCN1CCOCC1` reads -21.4%; that for `COc1ccc(-n2nc3cc(C)c(NC(=S)NC(=O)c4ccccc4C)cc3n2)cc1`, -17.3%.
Regarding `NC(=O)CN1CCOCCOCCOCCOCCOCC1`, the “activity, negative = inhibition” value was -6.19%.
Turning to `CCC[C@@H]1C[C@@]1(CCC)C(NS(=O)(=O)c1cccc2cccnc12)c1ccc(Cl)cc1` (some centres undefined), the “activity, negative = inhibition” value was -12.8%.
As to `C/C(=N\NC(N)=O)c1ccc(Cl)cc1`, the AC50 was 3160 nM (active).
For the compound `COC(=O)[C@@]1(Cc2ccc(F)cc2)[C@H]2c3cc(C(=O)N(C)C)n(Cc4ccc(C)o4)c3C[C@H]2CN1C(=O)c1ccccc1`, the “activity, negative = inhibition” value is -12.5%.
Turning to `Cc1cc(C)nc(Nc2n[nH]c(-c3cccc4ccccc34)n2)n1`, the AC50 was 4470 nM (active).
Turning to `Cc1c(CCO)c(=O)n(-c2ccccc2)n1S(=O)(=O)c1c(Cl)cc(Cl)cc1Cl`, the AC50 was 12600 nM (active).
On the same count and under the same terms, the result for `CCOc1ccc(-c2nnc3ccc(SC)nn23)cc1` reads 1000 nM (active); that for `O=C(N/N=C/c1c(Nc2cccc(C(F)(F)F)c2)nc2ccccn2c1=O)c1ccccc1`, 2820 nM (active); that for `COC(=O)CNC(=O)/C=C/c1ccc(OC)cc1`, 12600 nM (active).
Consider `O=C(NCCO[N+](=O)[O-])c1cccnc1`, for which the “activity, negative = inhibition” value was -19.7%.
On to `O=C(O)c1cc(C(=O)C(=O)c2cc(C(=O)O)c(O)c3ccccc23)c2ccccc2c1O`, for which the activity, negative = inhibition was -6.52% [at 11.4 µM].
Same read-out and setting: the result for `CCCc1nnc(NC(=O)CN2C(=O)C3C4C=CC(C4)C3C2=O)s1` (centres undefined) reads -24.4%.
On to `N#Cc1ccccc1-c1ccc2ncnc(NC3CC3)c2c1`, for which the AC50 was 100 nM (active).
